Assay outcomes: PubChem BioAssay, National Center for Advancing Translational Sciences (NCATS)
Glioma ERSR ind: induces the endoplasmic reticulum stress response in human glioma cells; AID 602332; U87-MG GRP78 promoter luciferase reporter, 16 h; Potency, µM, without a hit: at the highest dose activation, most hits filed as activators; 420,000 compounds, 0.02% hits; note: potency is the fitted concentration of half-maximal effect; series mostly up to about 76 µM; % of control where 0% means no effect; nearly all actives have a fitted effect of over 35% in size
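ERSR induction read as luciferase luminescence (Bright-Glo, 10 min at room temperature) in stably transfected human U87-MG glioma cells exposed to compounds for 16 h, using GRP78 as sensor.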
Nrf2 ARE act: activators of Nrf2 (ARE) signaling. AREc32 ARE-luciferase reporter (MCF7-derived line), luminescence, 24 h. Potency, µM (titrated, usually from 46.1 µM), without a hit: top-dose activation, hits mostly activators. 410,000 compounds, 0.31% hits. AID 624171; note: potency is the fitted concentration of half-maximal effect; % of control where 0% means no effect; nearly all actives have a fitted effect of over 65% in size
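Cells of the AREc32 ARE-luciferase line are plated in OPTI-MEM containing 5% FBS and left overnight at 37 deg C. Compounds are pinned in, incubation continues 24 hr, and firefly luciferase signal is then measured.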
DRD3 antagonist: blocks the human D3 dopamine receptor. D3R cells, DiscoveRx beta-arrestin luminescence, antagonist mode; active compounds read low. max response, negative = inhibition, %. 360,000 compounds, 2.5% hits. AID 652054; in the data active = max response below about -50%; inconclusive = no clear call, values can overlap the other calls; note: % is set by controls: 0 for no effect and ±100 for the full control effect
Target sequence (P35462 whole entry, looked up): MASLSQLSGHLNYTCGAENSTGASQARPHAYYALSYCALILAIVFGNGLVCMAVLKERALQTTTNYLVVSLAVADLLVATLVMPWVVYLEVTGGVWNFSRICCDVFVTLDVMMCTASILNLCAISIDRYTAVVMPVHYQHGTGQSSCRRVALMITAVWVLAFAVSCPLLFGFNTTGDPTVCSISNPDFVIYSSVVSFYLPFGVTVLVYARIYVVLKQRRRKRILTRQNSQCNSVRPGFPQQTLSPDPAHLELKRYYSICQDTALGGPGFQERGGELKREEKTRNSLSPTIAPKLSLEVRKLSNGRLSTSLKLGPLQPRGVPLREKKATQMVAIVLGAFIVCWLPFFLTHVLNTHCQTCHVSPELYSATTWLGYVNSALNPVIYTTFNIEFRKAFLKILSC
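Cells expressing the human receptor were seeded at 1500 cells/well, incubated overnight at 37 degrees C in 5% CO2, then exposed to library compounds with dopamine controls for 90 minutes at 37 degrees C before luminescent detection.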
DRD3 agonist: D3 dopamine receptor (human) agonism. P35462. D3R DiscoveRx beta-arrestin cells, luminescence, 90 min. max activation, %. 410,000 compounds, 0.58% hits; in the data active = max activation above about 30%; note: 0% is about no effect
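Cells at 1500/well, incubated overnight, then treated with pinned compounds (dopamine as control) for 90 min at 37 degrees C. DiscoveRx reagent added for 30 - 60 minutes at room temperature; luminescence read.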
An asterisk follows results filed as active. Rows were chosen to be rich in hits. Some 3% of all compounds tested hit in one or more screens of this group. Unless noted, calls come from the whole dose curve; as a rule, active = well fitted curve in the direction sought with a large enough effect; inconclusive = small, poorly fitted or top-dose-only effect, or another doubt; inactive = no such curve, though single readings can be large; an effect the other way counts as inactive or inconclusive.

Screening CCc1cc(=O)oc2cc(C)cc(OCC(=O)NC3CCN(Cc4ccccc4)CC3)c12 returned Glioma ERSR ind -2.7%, Nrf2 ARE act -0.7%, DRD3 antagonist inconclusive and DRD3 agonist -1.0.
Cc1ccc(C(=O)Cc2nc3ccccc3[nH]2)cc1 was read as Glioma ERSR ind inconclusive, Nrf2 ARE act 9.2%, DRD3 antagonist -50.5* and DRD3 agonist -11.6.
C=CCn1c(CCNC(=O)c2ccco2)nc2ccccc21 was read as Glioma ERSR ind -5.7%, Nrf2 ARE act 0.3%, DRD3 antagonist -73.7* and DRD3 agonist -26.6.
Screening CC(C)CCN1CCC(CN2C(=O)C(=O)NC[C@@H]2Cc2ccccc2)CC1 returned Glioma ERSR ind -3.4%, Nrf2 ARE act -1.0%, DRD3 antagonist 8.9 and DRD3 agonist -5.5.
For O=C(NCc1cccnc1)[C@@H]1CC=C[C@@H]2CCN(C3CCCCC3)C(=O)[C@@H]21 the results were Glioma ERSR ind -1.6%.
`COc1ccccc1N1CCN(CCCCN2C(=O)C3CCCN3C2=O)CC1` (centres undefined) gave Glioma ERSR ind -1.9%, Nrf2 ARE act -0.1%, DRD3 antagonist -86.7* and DRD3 agonist -18.2.
`C[C@]1(O)CC(=O)C=C[C@H]1Nc1ccccc1` gave Glioma ERSR ind -7.7%, Nrf2 ARE act -1.7%, DRD3 antagonist -51.7* and DRD3 agonist -21.0.
COc1ccccc1CNCC(=O)Nc1cc(S(=O)(=O)N2CCCCC2)ccc1C was read as Glioma ERSR ind 0.0%, Nrf2 ARE act 0.0%, DRD3 antagonist -50.7* and DRD3 agonist 14.5.
CCOc1ccc(C(=O)NC2CC3CCCC(C2)N3Cc2ccccc2)cc1 (centres undefined) was read as Glioma ERSR ind -4.7%, Nrf2 ARE act 0.0%, DRD3 antagonist -54.0* and DRD3 agonist -9.0.
CCc1ccc2c(c1)Sc1ccccc1CC2N1CCN(C)CC1 (centres undefined) was read as Glioma ERSR ind -3.6%, Nrf2 ARE act -3.0%, DRD3 antagonist -116.0* and DRD3 agonist -18.7.
Screening Cc1ccccc1OCCNCC(C)O (centres undefined) returned Glioma ERSR ind -3.5%, Nrf2 ARE act 0.4%, DRD3 antagonist -56.6* and DRD3 agonist -12.0.
For O=c1cc(CN2CCOCC2)c2ccccc2o1 the results were Glioma ERSR ind -3.3%, Nrf2 ARE act -0.1%, DRD3 antagonist 21.1 and DRD3 agonist 42.8*.
Screening C=CCc1ccccc1OCC(O)CNC (centres undefined) returned Glioma ERSR ind 2.9%, Nrf2 ARE act 0.2%, DRD3 antagonist -64.5* and DRD3 agonist 2.8.
CCSC1(SCC)N=C(N)C2(C#N)C(c3ccccc3)NC3=C(CCC3)C12C#N (centres undefined) was read as Glioma ERSR ind -8.8%, Nrf2 ARE act 14.1µM*, DRD3 antagonist 3.9 and DRD3 agonist -2.6.
Screening CCCCCCCCCCCCCCCC[n+]1ccc(/C=C/c2c(C)[nH]c3ccccc23)cc1 returned Glioma ERSR ind -8.4%.
Screening CCOC(=O)C1(CCOC)CCN(C/C=C/c2ccccc2OC)CC1 returned Glioma ERSR ind -0.7%, Nrf2 ARE act 0.8%, DRD3 antagonist -71.2* and DRD3 agonist -15.0.
O=C(NC(=S)Nc1ccc(CN2CCOCC2)cc1)c1cccc([N+](=O)[O-])c1 was read as Glioma ERSR ind -6.2%, Nrf2 ARE act 0.0%, DRD3 antagonist 0.0 and DRD3 agonist -17.8.
`CN(C)S(=O)(=O)c1ccc2c(c1)C(=O)c1cc(S(=O)(=O)N(C)C)ccc1CC2` gave Glioma ERSR ind -3.6% and Nrf2 ARE act 0.0%.
For O=C(O)CCCCCCCCc1cn(CC2CCCCC2)nn1 the results were Glioma ERSR ind -5.9%, Nrf2 ARE act -1.9%, DRD3 antagonist -9.9 and DRD3 agonist -2.5.
`CCC(C)N=Cc1c(NCc2ccco2)nc2c(C)cccn2c1=O` (centres undefined) gave Glioma ERSR ind -2.9%, Nrf2 ARE act 12.6µM*, DRD3 antagonist 15.1 and DRD3 agonist -4.6.
For CN(CC(=O)O)c1ccc(C=O)cc1 the results were Glioma ERSR ind -3.7%.
Cc1oc2c(c1C(=O)NCc1ccccc1F)C1=NCCN1C=N2 was read as Glioma ERSR ind -2.3%, Nrf2 ARE act 0.7% and DRD3 agonist -10.0.
Screening CCN(c1cccc(C)c1)S(=O)(=O)c1ccc2c(c1)CCN2C(C)=O returned Glioma ERSR ind -5.1%, Nrf2 ARE act 0.3%, DRD3 antagonist 7.6 and DRD3 agonist 0.6.
For CC1CCN(CCOCCOc2ccc(Br)cc2Cl)CC1 the results were Glioma ERSR ind -3.8%, Nrf2 ARE act 3.7%, DRD3 antagonist -75.5* and DRD3 agonist -57.3.
Screening N[C@@H](CCC(=O)N[C@@H](CS)C(=O)NCC(=O)O)C(=O)O returned DRD3 agonist -0.8.
For Cc1ccc(-n2cc(CCCCCCCCC(=O)O)nn2)cc1 the results were Glioma ERSR ind -1.4%, Nrf2 ARE act -0.2%, DRD3 antagonist 2.0 and DRD3 agonist 30.2*.
COc1ccc(NC(=S)NC(NC(=O)c2cccc(C)c2)C(Cl)(Cl)Cl)c([N+](=O)[O-])c1 (centres undefined) was read as Glioma ERSR ind -10.4%, Nrf2 ARE act -0.4%, DRD3 antagonist -82.2* and DRD3 agonist -8.0.
`Nc1c(C(=O)c2ccccc2)sc2c1c(=O)[nH]c(=O)n2-c1ccccc1` gave Glioma ERSR ind -2.1%, Nrf2 ARE act 3.8%, DRD3 antagonist -52.8* and DRD3 agonist -27.2.
Cc1ccc(C(=O)NCCN2CCCC2)cc1 was read as Glioma ERSR ind 0.3%, Nrf2 ARE act -0.2%, DRD3 antagonist inconclusive and DRD3 agonist -26.6.
For Oc1c(CN2CCc3ccccc3C2)cc(Cl)c2cccnc12 the results were Glioma ERSR ind -4.4%, Nrf2 ARE act inconclusive, DRD3 antagonist -138.9* and DRD3 agonist -24.8.
`O=S(=O)(NN=C1CCCCCC1)c1ccc(Cl)cc1` gave Glioma ERSR ind -3.2%, Nrf2 ARE act -0.6%, DRD3 antagonist -4.0 and DRD3 agonist -1.3.
For COc1ccc(C(CNC(=O)COc2cc(C)ccc2Cl)N2CCCCC2)cc1 (centres undefined) the results were Glioma ERSR ind -3.3%, Nrf2 ARE act -0.3%, DRD3 antagonist -58.5* and DRD3 agonist -27.5.
For COc1cccc(-c2ccc(O)c(CNCc3cccc(OC)c3OC)c2)n1 the results were Glioma ERSR ind -3.3%.
Screening COc1cc(Cl)c(CNC[C@H]2O[C@@H](n3ccc(=O)[nH]c3=O)[C@H](O)[C@@H]2O)c(Cl)c1O returned Glioma ERSR ind -1.0%, Nrf2 ARE act -0.5%, DRD3 antagonist 0.0 and DRD3 agonist -49.4.
`CN(C)CCN1CCN(C2CN(C3CCCCC3)S(=O)(=O)C2)CC1` (centres undefined) gave Glioma ERSR ind -2.6%, Nrf2 ARE act -0.1%, DRD3 antagonist inconclusive and DRD3 agonist 0.7.
`COc1ccc(CC(=O)NCCN2CCCC2)cc1` gave Glioma ERSR ind 9.0%, Nrf2 ARE act 2.7%, DRD3 antagonist -3.7 and DRD3 agonist -4.1.
